Assay results as given in PubChem BioAssay (NCATS).
The source made the active and inactive calls. A call without a number means that no potency is given here. The call rests on the fitted dose curve; in most records, active means well fitted inhibition curve with a large enough effect; inconclusive means small, poorly fitted or top-dose-only effect; inactive means no such curve, though single readings can be large or run the other way.

test: qHTS assay for measurement of the activity of small molecule inhibitors on Zika virus induced Caspase-3 activity in human astrocytoma cells (AID 1224859); conditions: SNB-19 ZIKV-induced caspase-3/7, luminescence, 6 h; series mostly up to 45.7 µM
Excerpt: National Center for Advancing Translational Sciences [NCATS]
Johns Hopkins University School of Medicine
Increase in the Caspase-3 activity indicates an activation of apoptosis cell death pathway caused by Zika virus infection in certain types of neuronal cells including human neural progenitor cells (hNPCs), astrocytes, and astrocytoma cell line (SNB-19). This cell-based caspase-3 activity assay measures the increased caspase-3 activity in the astrocytoma cell line (SNB-19) after a 6-hour Zika virus infection with a luminescence readout. A decrease in the luminescence signal in this assay by small molecule treatment indicates an inhibitory effect of that small molecule on the Zika virus induced caspase-3 activity that may correlate with its effect on reduction of Zika virus caused cell death.
The medium for SNB-19 cells is composed of RPMI 1640 (ATCC, Cat.# 30-2001), 10% fetal bovine serum (FBS) (GE healthcare Life Sciences, Cat.# SH30071.03), and 1% Pen/Strep (Gibco, Cat.# 15140-122). A Caspase-Glo 3/7 assay kit (catalog number G8092; Promega, Madison, WI) was used to detect caspase-3 activity induced by Zika virus infection in human cells. The reagent mixture was reconstituted as described in the protocol from the manufacturer. Polystyrene tissue culture treated and PDL coated white plates were obtained from Greiner Bio-One (Monroe, NC). Cells were seeded in 384- or 1536-well assay plates and cultured at 37 C with 5% CO2 for 16 to 20 hours. The typical cell seeding density in the 1536-well plate assay is 250 cells/well in 3ul medium for SNB-19 cells in tissue culture treated plates. Compounds were added to cells and incubated for one hour before addition of ZIKV solution to cells (2 FFU/cell). After incubation at 37 C with 5% CO2 for 6 hours, the reagent mixture of Caspase-Glo 3/7 assay kit was added to each well, followed by incubation at room temperature for 30 minutes. The luminescence intensity of the assay plates was measured using a ViewLux plate reader (PerkinElmer). Data were normalized by using the cell-containing wells without ZIKV as a negative control (0% induction of caspase 3/7 activity) and wells containing ZIKV infected cells (Caspase-3 activity induced) as a positive control (100% induction of caspase 3 activity). The percentage inhibitions of the increased Caspase-3 activity by small molecule inhibitors were then calculated.
Potency means the concentration at half of the fitted maximal effect.

Row | SMILES | Potency
1 | O=C1O/C(=C/Br)CCC1c1cccc2ccccc12 (stereo not given) | inactive
2 | Nc1nc(Cl)nc2c1ncn2[C@@H]1O[C@H](CO)[C@@H](O)[C@H]1O | inactive
3 | C=CC(=O)c1ccc(CCCCCC)cc1 | inactive
4 | N.N.N.N.N.N.N.N.N.N.N.N.N.N.O.O.[Ru+4].[Ru+5].[Ru+5] | inactive
5 | CCCCCCCCCCCCCCCC(=O)OC(C)C | inactive
6 | CN(C)c1ccc(/C=C2\C(=O)Nc3ccccc32)cc1 | 10 µM (active)
7 | N=C1N=C(N)c2cc3ccccc3cc21 | inactive
8 | N#C/C(=C\c1ccc(O)c(O)c1)C(=O)c1ccc(O)c(O)c1 | inactive
9 | CN(C)CCn1nnnc1SCC1=C(C(=O)O)N2C(=O)[C@@H](NC(=O)Cc3csc(N)n3)[C@H]2SC1 | inactive
10 | O=C1C(SCCO)=C(SCCO)C(=O)c2ccccc21 | inactive
11 | CCCCCCCCCCCCCCCC(=O)NCC(COP(=O)([O-])OCC[N+](C)(C)C)OCC (stereo not given) | inactive
12 | Cn1c(=O)c2[nH]c(-c3ccccc3)nc2n(C)c1=O | inactive
13 | C=CC(C)=C[C@@]1(C)SC(=O)C(C)=C1O | inactive
14 | NO | inactive
15 | Cc1ccccc1CNc1ncnc2c1ncn2C1OC(CO)C(O)C1O (stereo not given) | inactive
16 | CNC(=O)[C@H]1O[C@@H](n2cnc3c(NCc4ccc(N)cc4)ncnc32)[C@H](O)[C@@H]1O | inactive
17 | Nc1cc(-c2ccncc2)c[nH]c1=O | inactive
18 | COc1cc(SC)ccc1C(=O)N1CCC(Cc2ccccc2)CC1 | inactive
19 | O=C(O)CC1CCCc2ccccc2C1O (stereo not given) | inactive
20 | CO/S(=N\S(=O)(=O)c1ccc(Cl)cc1)c1ccc([N+](=O)[O-])cc1 (stereo not given) | inactive

Row | SMILES | Potency
21 | COc1cccc2c1C(=O)c1c(O)c3c(c(O)c1C2=O)C[C@@](O)(C(=O)CO)C[C@@H]3O[C@H]1C[C@H](N)[C@H](O[C@@H]2CCCCO2)[C@H](C)O1 | inactive
22 | O=C1/C(=C/c2ccsc2)CC/C1=C\c1cccs1 | inactive
23 | O=c1[nH]c2cc(Cl)c(Cl)cc2[nH]c1=O | inactive
24 | Cn1ncc(S(=O)(=O)Cc2ccccc2)c(Br)c1=O | inactive
25 | COc1cc2c3cc1Oc1cc(ccc1O)C[C@@H]1c4c(cc(OC)c(O)c4Oc4ccc(cc4)C[C@@H]3N(C)CC2)CC[N+]1(C)C | inactive
26 | Cc1cc(O)c2ccccc2c1O | inactive
27 | COc1cc2c(CCNC(C)=O)c[nH]c2cc1Cl | inactive
28 | Nc1ccc(O)c([N+](=O)[O-])c1 | inactive
29 | N[C@@H](CC(=O)O)C(=O)O | inactive
30 | C[C@@H](CN1CCC(Cc2ccccc2)CC1)[C@@H](O)c1ccc(O)cc1 | inactive
31 | CCN1/C(=C/C(C)=O)Sc2ccc(OC)cc21 | inactive
32 | CCCCCCCCCCCCOCCO | inactive
33 | Cn1cc(C2=C(c3ccc(Cl)cc3Cl)C(=O)NC2=O)c2ccccc21 | inactive
34 | CC(=O)N[C@H](C(=O)O)C(C)(C)SN=O | inactive
35 | COc1ccnc2c1CCCCC2S(=O)c1nc2ccccc2[nH]1 (stereo not given) | inactive
36 | CC(C(=O)O)c1ccc(C(=O)c2ccccc2)s1 (stereo not given) | 14.1 µM (active)
37 | N#C/C(=C\c1ccc(-c2cc(Cl)ccc2Cl)o1)C(=O)Nc1cccc2ncccc12 | inactive
38 | COC(=O)C1=C(C)NC(C)=C(C(=O)OCC(C)C)C1c1ccccc1[N+](=O)[O-] (stereo not given) | inactive
39 | c1ccc2sc(SSc3nc4ccccc4s3)nc2c1 | inactive
40 | COc1cccc(OC)c1OCCNCC1COc2ccccc2O1 (stereo not given) | inactive
